Screening data (PubChem)
A selection: hits, their analogues and other compounds. The true share with any hit is near 15%.
Sm TGR inh: blocks Schistosoma mansoni thioredoxin glutathione reductase; Q962Y6; purified TGR, DTNB reduction, TNB absorbance 405 nm; Potency, µM (series often up to 114 µM), for the others: at the top dose activity change, negative = inhibition, hits mostly inhibitors; actives 3% (n = 360,000); AID 485364; note: potency is the fitted concentration of half-maximal effect; % is set by controls: 0 for no effect and ±100 for the full control effect; nearly all actives have a fitted effect of over 60% in size
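TGR 20 nM + NADPH 100 uM (dispensed conc.), cpd preinc 15 min RT; start with NADPH (500 uM addition) then DTNB (15 mM addition). Kinetic TNB absorbance, 405 nm filter. Four-parameter Hill fit across titration.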
HCMV inh: blocks human cytomegalovirus replication. HFF cells, HCMV-luciferase reporter, 72 h; hits give low values. activity change, negative = inhibition, % at 57.5 µM. actives 4.5% (n = 410,000); in the data active = activity change below about -60%; inconclusive = no clear call, values can overlap the other calls; inactive = above about -39%; note: % is set by controls: 0 for no effect and ±100 for the full control effect
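Two-dose cell screen: HFF monolayers treated with compounds and infected with luciferase-expressing HCMV at 1 PFU/cell, 72 h at 37C, then lysed for luciferase measurement.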
HCV inhibitor: HCV inhibition; Potency, µM (top dose mostly 41.8 µM), inactives show top-dose activity change, negative = inhibition, usual class: inhibitors; actives 3.4% (n = 340,000); AID 651820; Huh7.5.1 HCVcc-Cre infection, luciferase reporter, 44 h; note: potency is the fitted concentration of half-maximal effect; % is set by controls: 0 for no effect and ±100 for the full control effect
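Infectious HCVcc-Cre (~0.5 moi) was added to cells just after compound, with cells seeded 4 h earlier at 1,000 per well. Luciferase activity after 44 h culture reported infection; substrate was incubated 15 min at room temperature before reading.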
Pf growth 48h: inhibits P. falciparum growth in the first generation, 48 h; Potency, µM (series often up to 28.7 µM), for the others: top-dose activity change, negative = inhibition, actives largely listed as inhibitors; AID 504832; actives 5.9% (n = 310,000); P. falciparum luciferase growth in erythrocytes, 48 h; note: potency is the fitted concentration of half-maximal effect; % is set by controls: 0 for no effect and ±100 for the full control effect
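Luciferase-expressing parasites in RBCs, 2% Hct / 0.1% parasitemia final; RPMI 1640 + 0.5% Albumax; 37 C, 5% CO2, one generation; luminescence read-out, lower signal = inhibition.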
Pf growth 96h: P. falciparum growth inhibition at 96 hours; Potency, µM (top dose mostly 28.7 µM), for inactives: at the highest dose activity change, negative = inhibition, usual class: inhibitors; AID 504834; P. falciparum luciferase reporter growth, 96 h; actives 6.9% (n = 320,000); note: potency is the fitted concentration of half-maximal effect; % is set by controls: 0 for no effect and ±100 for the full control effect
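Cell-based qHTS: luciferase-tagged P. falciparum in erythrocytes (2% hematocrit, 0.05% parasitemia final) incubated with compounds for 96 hours, 37 C, 5% CO2; luciferase detection reagent then added and luminescence measured.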
SARS PLpro yeast: SARS-CoV PLP inhibition in yeast; actives 0.19% (n = 330,000); S. cerevisiae expressing SARS-CoV PLpro, growth rescue; Potency, µM (doses to about 32.9 µM), for inactives: at the highest dose activity, positive = growth rescue, actives largely listed as activators; AID 485353; calls by dose curve; note: potency is the fitted concentration of half-maximal effect; 0% is about no effect; nearly all actives have a fitted effect of over 55% in size
* = called active by the depositor; ? = inconclusive; · = no result shown; [ ] = dose if it differs, or a comment. Unless noted, calls come from the whole dose curve; as a rule, active = well fitted curve in the direction sought with a large enough effect; inconclusive = small, poorly fitted or top-dose-only effect, or another doubt; inactive = no such curve, though single readings can be large; an effect the other way counts as inactive or inconclusive.

SMILES	Sm TGR inh	HCMV inh	HCV inhibitor	Pf growth 48h	Pf growth 96h	SARS PLpro yeast
CC1=C(c2ccccc2)[N+](=O)C2(CCCC2)N1[O-]	10.8%[11.4 µM]	-5.8	15.3%	·	·	3.3%
COc1ccccc1CNC(=O)c1ccc(C)s1	-2.7%	-31.6	-6.4%	59.9%	6.57µM*	1.3%
OC(c1ccc(F)cc1)c1nc(-c2cccc(F)c2)cs1 (centres undefined)	·	-36.8	·	·	·	·
CC(C)n1c(N2CCN(CC(=O)Nc3ccc4c(c3)OCCO4)CC2)nc2ccccc21	-3.7%	-37.8	?	?	5.86µM*	-17.4%
Cc1ccc(N2CCN(S(=O)(=O)N3CCCCCC3)CC2)cc1Cl	-16.9%	-7.7	4.2%	·	-6.5%	0.1%
CCOC(=O)C1(CC2CC2)CCN(C(=O)c2cc(C)nc3ccc(CC)cc23)CC1	·	1.8	-15.6%	?	2.08µM*	-0.2%
COc1ccc(OC)c(CN2C(=O)CN(S(C)(=O)=O)CC2(C)C(=O)Nc2c(C)cccc2C)c1 (centres undefined)	·	-6.9	·	·	·	·
CCOC(=O)C(C#N)c1ccccn1 (centres undefined)	6.2%	62.5	1.4%	63.9%	24.3%	0.8%
N[C@H](Cc1c[nH]c2ccccc12)C(=O)O	·	·	·	4.2%	1.51µM*	·
COC(=O)C1=C(C)N(CCc2ccc(OC)c(OC)c2)C(=O)C1	0.0%	16.0	-2.2%	·	·	5.5%
CCN1C(=O)c2ccccc2Sc2ccc(C(=O)NCCCN3CCCCC3)cc21	-8.8%	-32.9	?	-17.0%	10.4µM*	0.0%
Cc1ccc(CSCC(=O)Nc2ccc(N3CCOCC3)cc2N2CCOCC2)cc1	-7.4%	-35.5	3.6%	5.22µM*	?	-1.6%
C#CCNC(=O)C1=C[C@@H](C(C)(C)C)C[C@@H](OCc2ccc(CO)cc2)O1	35.5µM*	-12.3	-4.0%	34.6%	?	0.0%
CCOC(=O)c1cn(CC)c2cc(N3CCOCC3)c(F)cc2c1=O	-2.4%	21.1	-21.7%	1.85µM*	14.4%	13.0%
COC(=O)CCC(=O)OC1(C)C(=O)C=C2C=C(C3CC3)N(Cc3ccco3)C=C2C1=O (centres undefined)	31.6µM*	-19.7	-5.3%	11.7µM*	?	-3.7%
CC(C)=C1SC(N2CCN(c3ccc(C)cc3)CC2)=NC1=O	-22.2%	-38.5	18.6%	5.9%	13.4%	29.7%
C[C@@H](c1ccccc1)N1C[C@@H](COCc2ccccc2)Oc2cc(N3CC[C@@H](O)C3)ccc2S1(=O)=O	·	-21.3	·	·	·	·
Cc1cc(-c2ccccc2)nc2cc(C(=O)N(Cc3ccccc3)Cc3ccccc3)nn12	4.8%	?	?	?	-15.1%	1.3%
CN(Cc1c(O)ccc2c1oc(=O)c1ccccc12)C1CCCCC1	0.5%	24.8	-12.6%	5.22µM*	?	-0.6%
Cc1ccc2c(c1)N(S(=O)(=O)c1ccc3c(c1)NC(=O)CC(=O)N3)CCO2	2.7%	?	-10.1%	7.5%	8.28µM*	0.0%
O=S(=O)(c1ccc(Br)cc1)N1CCCN(Cc2ccccc2F)CC1	-12.8%	27.6	-3.7%	40.1%	6.57µM*	11.7%
CCOC(=O)C1(Cc2ccccc2C)CCCN(S(=O)(=O)c2cccnc2)C1 (centres undefined)	-6.5%	-92.5*	-6.5%	9.28µM*	10.4µM*	-3.7%
C[C@@H]1CN([C@@H](C)CO)C(=O)CCCn2nncc2CO[C@H]1CN(C)C(=O)C1CC1	·	1.1	·	·	·	·
CSc1ncccc1C(=O)Nc1nc2ccc(Oc3ccccc3)cc2s1	-0.8%	-12.5	?	46.0%	62.2%	-0.1%
